Data from PubChem BioAssay (NCI).
Compounds without any hit were thinned out: in the full panel of roughly 83,000, 20% have a hit.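 The test compound was applied at a single concentration to cells in 96-well plates for 48 hours, and percent growth was recorded.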 Unmarked numbers belong to inactive results. Calls of active or inactive are those of the source. Rule for the calls: active = growth percent below 10; inactive = the rest.

Legend:
Assay in all cases: NCI-60 one-dose screen, 48 h (100 = growth as untreated, 0 = no growth, -100 = all killed)
BT-549 breast = conditions: 10 µM unless noted
MDA-MB-435 melanoma = conditions: 10 µM unless noted
SW-620 colon = conditions: 10 µM unless noted
MCF7 breast = conditions: 10 µM
HCT-116 colon = conditions: 10 µM unless noted
HCC-2998 colon = conditions: 10 µM unless noted
KM12 colon = conditions: 10 µM unless noted

Structure (SMILES) | growth (BT-549 breast) | growth (MDA-MB-435 melanoma) | growth (SW-620 colon) | growth (MCF7 breast) | growth (HCT-116 colon) | growth (HCC-2998 colon) | growth (KM12 colon)
O=C1/C=C/[C@@H](O)[C@@H]2C[C@@H](O)C[C@H]2/C=C/CCCCO1 | 45.3% | 23.5% | -33.7% (active) | -48% (active) | 0.136% (active) | 6.82% (active) | -51.1% (active)
CC1=C(CC(=O)c2cccc([N+](=O)[O-])c2)C(=O)c2ccccc2C1=O | 2.6% (active) | -56.1% (active) | -41.2% (active) | 7.59% (active) | 9.03% (active) | 96.9% | 7.77% (active)
NCCNc1nc2ccccc2c2c(=O)c3cc(F)cc(Cl)c3sc12 | 84.8% | -95.2% (active) | -78.9% (active) | -91.6% (active) | -89.6% (active) | 16.2% | -82.6% (active)
c1ccc2c(c1)oc1cc3sccc3nc12 | 89.5% | 99.7% | 96.6% | 99.8% | 96.7% | 118% | 108%
CCC(C)(C)C(=O)O[C@H]1C[C@@H](C)C=C2C=C[C@H](C)[C@H](CC[C@@H]3CC=CC(=O)O3)[C@H]21 | 95.9% | 60.3% | 17.7% | 36.8% | -5.88% (active) | 88.8% | 87.5%
Cn1cc(-c2ccc3ncc(-c4ccc(CC(=O)Nc5cc(C(C)(C)C)no5)cc4)nc3c2)cn1 | 55.4% | 28.8% | 48.3% | 30.2% | 24.4% | 60.2% | 6.86% (active)
COc1ccc(N2C(=O)CC(c3cc(OC)c(OC)c(OC)c3)C3C2=NC(=O)N3C)cc1 (stereo not given) | 109% | 101% | 102% | 98.1% | 106% | 117% | 105%
Cn1nc(C(C)(C)C)cc1NC(=O)Cc1ccc(/C=C2\C(=O)Nc3ccccc32)cc1 | 35.4% | 56% | 76.8% | 19.2% | 33.6% | 96.3% | 21.7%
O=C1/C(=C\c2ccc[nH]2)c2ccccc2N1c1ccccc1 | 78.9% | 108% | 97% | 19.5% | 95.1% | 93.6% | 95.7%
Cc1ccc(OCCCCCCNCCO)c(C)c1 | 27.6% | 15.2% | 18.1% | 9.1% (active) | 19.1% | -6.64% (active) | 15.1%
CCOC(=O)C1(Cc2ccccc2)CCN(Cc2cccc(OC)c2O)CC1 | 50.4% | 20.1% | 20.9% | 13.9% | 21% | 11.9% | 22.2%
CC(=O)O[C@@H]1/C=C/C(=O)N[C@@H](C)CCC/C=C/[C@@H]2CCC[C@H]21 | 117% | 106% | 112% | 98.8% | 104% | 98.5% | 108%
O=C(/C=C/c1ccc(F)cc1)c1ccc(Nc2nc(NCCO)nc(Nc3ccc(Cl)cc3)n2)cc1 | 72% | 74.5% | 46.3% | 4.3% (active) | 8.67% (active) | 29.9% | 25.5%
CC1=NCC2NC(=O)NC(C)=C12 (stereo not given) | 96.4% | 98.4% | 99.9% | 111% | 101% | 113% | 104%
CCOC(=O)CSc1c(-c2ccccc2)c2cc(Cl)ccc2[nH]c1=O | 103% | 99.8% | 102% | 93.3% | 92.1% | 103% | 98.1%
NC(CCl)=NCCC[C@H](N)C(=O)O | 129% | 100% | 100% | 84.8% | 99% | 99.9% | 106%
O=c1c(-c2nc3ccccc3[nH]2)cc2ccccc2n1Cc1cn(Cc2ccc(N3CCOCC3)cc2)nn1 | 45.9% | 76.6% | 70.7% | 56.8% | 83.6% | 93.2% | 87.3%
CCCCCCc1cc2cc(-c3csc(/C=C/c4ccccc4)n3)c(=O)oc2cc1O | 41.4% | -72.2% (active) | 1.96% (active) | 8.1% (active) | 12% | -25.1% (active) | 15.8%

Structure (SMILES) | growth (BT-549 breast) | growth (MDA-MB-435 melanoma) | growth (SW-620 colon) | growth (MCF7 breast) | growth (HCT-116 colon) | growth (HCC-2998 colon) | growth (KM12 colon)
Cc1nc2ccccc2c(/C=C/c2ccc(F)cc2)c1C(N)=O | 97.4% | 107% | 105% | 69.7% | 98.3% | 128% | 101%
O=Nc1c(O)ccc2ccccc12.O=Nc1c(O)ccc2ccccc12.O=Nc1c([O-])ccc2ccccc12.[Fe+3] | 103% | 109% | 97.3% | 89.2% | 97.1% | 113% | 116%
COc1ccc(Cn2c(Br)c3c(c2-c2cc(OC)c(OC)c(OC)c2)CCc2sc(NC(C)=O)nc2-3)cc1 | 74.2% | -57% (active) | 20.5% | 16.3% | 40.7% | 70.2% | 30.4%
FC(F)(F)c1cccc(CNC2CCN(CCc3ccccc3)CC2)c1 | 96.4% | 43.6% | 63% | 74.9% | 31.3% | 19.5% | 70.2%
Cc1cc2c(c(C)c1Cl)C(=O)/C(=C/c1ccco1)O2 | 103% | 100% | 108% | 24.7% | 98.7% | 97.6% | 75.9%
Cc1cc2c(c(C)c1Cl)C(=O)/C(=C/c1cccc([N+](=O)[O-])c1)O2 | 106% | 99.5% | 104% | 66% | 103% | 102% | 103%
CCCCNc1nc(NC(C)(C)C)nc(NC(C)(C)C)n1 | 79.9% | 72% | 52.3% | 56% | 30.8% | 74.3% | 63.8%
Cn1cc([C@@H]2Nc3ccc4[nH]ncc4c3[C@H]3[C@H]4CCC(C4)[C@H]32)c(C(F)(F)F)n1 | 54.6% | -1.69% (active) | 23.5% | 25% | 27.6% | 82.8% | 36.5%
Cc1c(-c2noc(-c3ccc([N+](=O)[O-])cc3)n2)no[n+]1[O-] | 95.7% | 106% | 97.5% | 55.2% | 87.5% | 102% | 92.2%
COc1cccc2c1C=C1CCCCC3=Cc4c(OC)cccc4OC13O2 | 64% | -15.8% (active) | 27.2% | 26.5% | 22.1% | 71.1% | 32.3%
O=c1nc2sc3nc4ccccc4cc3cc-2s1 | 112% | 117% | 107% | 98.1% | 102% | 106% | 129%
COc1ccc(-c2nocc2-c2cccs2)cc1 | 105% | 101% | 99.4% | 97.3% | 103% | 118% | 104%
CCOc1ccc(-c2nonc2NC(=O)c2cccc(C)c2)cc1OCC | 66.8% | 51.7% | 61.8% | 60.3% | 47.2% | 81.8% | 62.6%
NCCOc1ncccc1/C=C1\c2ccccc2-c2ccc(F)cc21 | 82.4% | 60.7% | 14.7% | 14.9% | 15% | 18.3% | 8.88% (active)
COc1nccc2cc3c(=O)n4c(cc5ccccc54)c(=O)n3c12 | 104% | 110% | 101% | 49.1% | 104% | 104% | 103%
CCOc1cccc(/C=N\Nc2nc(=O)cc(C(=O)OC)s2)c1O | 85.4% | 91.6% | 79.3% | 8.66% (active) | 22% | 78% | 75.3%
CCN1C(=O)N(CC)C2C1NC(=S)N2/N=C/C=C/c1ccccc1OC (stereo not given) | -5.67% (active) | -20.9% (active) | 23.6% | 17.8% | 2.3% (active) | 12.4% | 15.6%
